Experimental data: a collection of fitness landscapes (doi:10.1016/j.celrep.2020.107928)
In all, about 81,000 sequences were measured (“one-hybrid fitness for binding NBS DNA”: median about -0.1, highest 2% from about 0.36 on). The sample holds the highest values, similar sequences and a random draw of the others, so the mix is not that of the screen.

B1: Caulobacter ParB omega fusion; a variant is named by its letters at X, in order, B8GW30 (parent)
chain: MESVVVGEPGMSEGRRGLGRGLSALLGEVDAAPAQAPGEQLGGSREAPIEILQRNPDQPRRTFREEDLEDLSNSIREKGVLQPILVRPSPDTAGEYQIVAGERAWRAAQRAGLKTVPIMVRELDDLAVLEIGIIENVQRADLNVLEEALSYKVLMEKFERTQENIAQTIGKSXSHVANXMRLLXLPDEVQSYLVSGELTAXHARAIAAAADPVALAKQIIEGGLSVRETEALARKAPNLSAGKSKGGRPPRVKDTDTQALESDLSSVLGLDVSIDHRGSTGTLTITYATLEQLDDLCNRLTRGI

Variants of: B1
Test: one-hybrid fitness for binding NBS DNA (the Noc-binding site; scaled: cognate 1, non-cognate 0); higher = stronger binding
Settings: with NBS DNA site
Outline: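 Values were rescaled so that cognate is 1 and non-cognate is 0. Each is a fitness, the log change in a variant's read ratio to wild type from Illumina reads of plasmids before and after selection, with three replicate libraries pooled and variants under 10 reads dropped. Selection of the Caulobacter ParB libraries, four specificity codons randomised, used E. coli USO with a HIS3 reporter, site 19 bp from the promoter, on M9-minus-histidine with 0.1 mM IPTG and 5 mM 3-AT for 48 hours at 37°C.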

Variant | one-hybrid fitness for binding NBS DNA
LRHC | ≤ 0.2
KHAS | ≤ 0.2
CVNW | ≤ 0.2
REMW | ≤ 0.2
IEPS | ≤ 0.2
IEPR | 0.427
AEIR | ≤ 0.2
AEPR | 0.408
IEYR | ≤ 0.2
TEPR | ≤ 0.2
LSRY | ≤ 0.2
SFFN | ≤ 0.2
EDND | ≤ 0.2
AQKT | ≤ 0.2
RCPR | ≤ 0.2
RRIR | 0.686
RRID | ≤ 0.2
RRPP | ≤ 0.2
RCIR | 0.294
RRPR | 0.605
WWTF | ≤ 0.2
WLEG | ≤ 0.2
FKSG | ≤ 0.2

Variant | one-hybrid fitness for binding NBS DNA
IVTP | ≤ 0.2
PVGL | ≤ 0.2
RHMD | ≤ 0.2
RKMS | 0.586
RTMD | ≤ 0.2
RHMS | 0.386
RTMH | ≤ 0.2
RCMS | 0.412
RHMH | ≤ 0.2
RKMN | ≤ 0.2
RPMS | ≤ 0.2
RTMS | 0.452
RSMS | 0.351
RKMD | ≤ 0.2
WRRW | ≤ 0.2
DIYS | ≤ 0.2
HNSK | ≤ 0.2
TLTK | ≤ 0.2
QTNF | 0.244
QTNN | 0.327
QTDH | 0.335
QCNQ | 0.222
QTNH | 0.495

Variant | one-hybrid fitness for binding NBS DNA
QTNQ | 0.377
QTDS | 0.331
QTDY | ≤ 0.2
QTNY | 0.431
QTDQ | ≤ 0.2
QSNY | ≤ 0.2
QTNS | 0.629
HFFR | ≤ 0.2
RCTP | ≤ 0.2
EWRC | ≤ 0.2
YVHE | ≤ 0.2
VDSG | ≤ 0.2
HSAM | ≤ 0.2
VVYR | ≤ 0.2
RTAD | ≤ 0.2
RSAD | ≤ 0.2
RTAS | 0.454
RMAS | 0.405
RSAP | ≤ 0.2
RPAW | ≤ 0.2
RMAN | ≤ 0.2
RMAH | ≤ 0.2
RCAW | 0.431

Variant | one-hybrid fitness for binding NBS DNA
RSAS | 0.424
RSAW | ≤ 0.2
RTAP | ≤ 0.2
SWHQ | ≤ 0.2
IRHW | ≤ 0.2
EMAM | ≤ 0.2
DYQG | ≤ 0.2
TGTL | ≤ 0.2
WNAL | ≤ 0.2
RAAD | ≤ 0.2
RLAH | ≤ 0.2
RAAS | 0.368
RCAS | 0.476
RAAH | ≤ 0.2
RHAN | ≤ 0.2
RPAS | ≤ 0.2
RLAP | ≤ 0.2
RHAP | ≤ 0.2
RLAS | 0.383
RHAS | 0.433
RIAS | 0.345
TIIA | ≤ 0.2
APSV | ≤ 0.2

Variant | one-hybrid fitness for binding NBS DNA
HMQC | ≤ 0.2
LRDK | ≤ 0.2
SENT | ≤ 0.2
LQVS | ≤ 0.2
PPFG | ≤ 0.2
RSHK | ≤ 0.2
QQTN | ≤ 0.2
QQTT | 0.464
QQTC | ≤ 0.2
QQTR | 0.648
QQTS | 0.433
QQTD | ≤ 0.2
QQTF | ≤ 0.2
QQTP | ≤ 0.2
QQTH | 0.264
WSIE | ≤ 0.2
GCAR | ≤ 0.2
RQSC | ≤ 0.2
YATR | ≤ 0.2
SEFT | ≤ 0.2
STWN | ≤ 0.2
SNPF | ≤ 0.2
LHCS | ≤ 0.2

Variant | one-hybrid fitness for binding NBS DNA
CNGF | ≤ 0.2
FEEV | ≤ 0.2
LQET | ≤ 0.2
RARN | ≤ 0.2
RAIS | ≤ 0.2
RANS | 0.484
RANH | ≤ 0.2
RARH | 0.306
RAWS | 0.262
RADS | ≤ 0.2
RARS | 0.564
RAYS | 0.423
DPHT | ≤ 0.2
NPRM | ≤ 0.2
HYCF | ≤ 0.2
GLER | ≤ 0.2
NTPI | ≤ 0.2
RRQP | ≤ 0.2
RRQS | 0.69
RRQD | ≤ 0.2
RRQN | 0.322
RSQG | ≤ 0.2
RCQH | 0.228

Variant | one-hybrid fitness for binding NBS DNA
RRQH | 0.447
RRQG | 0.377
RCQG | ≤ 0.2
PGAA | ≤ 0.2
NLQS | ≤ 0.2
HATK | ≤ 0.2
WPRM | ≤ 0.2
LVQN | ≤ 0.2
DLGR | ≤ 0.2
GFTS | ≤ 0.2
NYKR | ≤ 0.2
QYVP | ≤ 0.2
QYKR | 0.99
EYKR | ≤ 0.2
QYVN | ≤ 0.2
QYVR | 0.381
KYYF | ≤ 0.2
SYTG | ≤ 0.2
